Assay results from PubChem BioAssay.
Activity calls are given as the source filed them.

How the values were obtained:
[1] = binders of probe aFSTL3 on microarray, primary screen, stem cell growth factor project, biochemical, small-molecule microarray, fluorescence 635/667 (AID 1064); conditions: higher = more signal;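 note: measures binding of the biotinylated anti-FSTL3 antibody to printed compounds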
[2] = binders from COS7 lysate, DM2A8 probe, primary screen, torsin A project, cell lysate, small-molecule microarray, fluorescence 635/667 (AID 1065); conditions: higher = more signal, COS7 lysate expressing mutant human TOR1A
[3] = binders of probe aFGF2 on microarray, primary screen, stem cell growth factor project, biochemical, small-molecule microarray, fluorescence 635/667 (AID 1067); conditions: higher = more signal;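 note: measures binding of biotinylated aFGF2 protein to printed compounds on slides; z-score merges feature fluorescence and signal-to-noise across triplicate slides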
[4] = binders of probe aFGF10 on microarray, primary screen, stem cell growth factor project, biochemical, small-molecule microarray, fluorescence 635/667 (AID 1071); conditions: higher = more signal;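 note: score merges 667 nm spot intensity and signal to noise from triplicate slides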
[5] = biological target: Neurogenic locus notch homolog protein 2 (Homo sapiens) (UniProt Q04721); assay: Notch2 binders on small-molecule microarrays, primary screen, biochemical, small-molecule microarray, 635 nm fluorescence, stem cell growth factors (AID 1073); conditions: Notch2 binding, higher = more signal
Sequence of Neurogenic locus notch homolog protein 2 (Homo sapiens) (Q04721 whole entry, looked up, canonical isoform): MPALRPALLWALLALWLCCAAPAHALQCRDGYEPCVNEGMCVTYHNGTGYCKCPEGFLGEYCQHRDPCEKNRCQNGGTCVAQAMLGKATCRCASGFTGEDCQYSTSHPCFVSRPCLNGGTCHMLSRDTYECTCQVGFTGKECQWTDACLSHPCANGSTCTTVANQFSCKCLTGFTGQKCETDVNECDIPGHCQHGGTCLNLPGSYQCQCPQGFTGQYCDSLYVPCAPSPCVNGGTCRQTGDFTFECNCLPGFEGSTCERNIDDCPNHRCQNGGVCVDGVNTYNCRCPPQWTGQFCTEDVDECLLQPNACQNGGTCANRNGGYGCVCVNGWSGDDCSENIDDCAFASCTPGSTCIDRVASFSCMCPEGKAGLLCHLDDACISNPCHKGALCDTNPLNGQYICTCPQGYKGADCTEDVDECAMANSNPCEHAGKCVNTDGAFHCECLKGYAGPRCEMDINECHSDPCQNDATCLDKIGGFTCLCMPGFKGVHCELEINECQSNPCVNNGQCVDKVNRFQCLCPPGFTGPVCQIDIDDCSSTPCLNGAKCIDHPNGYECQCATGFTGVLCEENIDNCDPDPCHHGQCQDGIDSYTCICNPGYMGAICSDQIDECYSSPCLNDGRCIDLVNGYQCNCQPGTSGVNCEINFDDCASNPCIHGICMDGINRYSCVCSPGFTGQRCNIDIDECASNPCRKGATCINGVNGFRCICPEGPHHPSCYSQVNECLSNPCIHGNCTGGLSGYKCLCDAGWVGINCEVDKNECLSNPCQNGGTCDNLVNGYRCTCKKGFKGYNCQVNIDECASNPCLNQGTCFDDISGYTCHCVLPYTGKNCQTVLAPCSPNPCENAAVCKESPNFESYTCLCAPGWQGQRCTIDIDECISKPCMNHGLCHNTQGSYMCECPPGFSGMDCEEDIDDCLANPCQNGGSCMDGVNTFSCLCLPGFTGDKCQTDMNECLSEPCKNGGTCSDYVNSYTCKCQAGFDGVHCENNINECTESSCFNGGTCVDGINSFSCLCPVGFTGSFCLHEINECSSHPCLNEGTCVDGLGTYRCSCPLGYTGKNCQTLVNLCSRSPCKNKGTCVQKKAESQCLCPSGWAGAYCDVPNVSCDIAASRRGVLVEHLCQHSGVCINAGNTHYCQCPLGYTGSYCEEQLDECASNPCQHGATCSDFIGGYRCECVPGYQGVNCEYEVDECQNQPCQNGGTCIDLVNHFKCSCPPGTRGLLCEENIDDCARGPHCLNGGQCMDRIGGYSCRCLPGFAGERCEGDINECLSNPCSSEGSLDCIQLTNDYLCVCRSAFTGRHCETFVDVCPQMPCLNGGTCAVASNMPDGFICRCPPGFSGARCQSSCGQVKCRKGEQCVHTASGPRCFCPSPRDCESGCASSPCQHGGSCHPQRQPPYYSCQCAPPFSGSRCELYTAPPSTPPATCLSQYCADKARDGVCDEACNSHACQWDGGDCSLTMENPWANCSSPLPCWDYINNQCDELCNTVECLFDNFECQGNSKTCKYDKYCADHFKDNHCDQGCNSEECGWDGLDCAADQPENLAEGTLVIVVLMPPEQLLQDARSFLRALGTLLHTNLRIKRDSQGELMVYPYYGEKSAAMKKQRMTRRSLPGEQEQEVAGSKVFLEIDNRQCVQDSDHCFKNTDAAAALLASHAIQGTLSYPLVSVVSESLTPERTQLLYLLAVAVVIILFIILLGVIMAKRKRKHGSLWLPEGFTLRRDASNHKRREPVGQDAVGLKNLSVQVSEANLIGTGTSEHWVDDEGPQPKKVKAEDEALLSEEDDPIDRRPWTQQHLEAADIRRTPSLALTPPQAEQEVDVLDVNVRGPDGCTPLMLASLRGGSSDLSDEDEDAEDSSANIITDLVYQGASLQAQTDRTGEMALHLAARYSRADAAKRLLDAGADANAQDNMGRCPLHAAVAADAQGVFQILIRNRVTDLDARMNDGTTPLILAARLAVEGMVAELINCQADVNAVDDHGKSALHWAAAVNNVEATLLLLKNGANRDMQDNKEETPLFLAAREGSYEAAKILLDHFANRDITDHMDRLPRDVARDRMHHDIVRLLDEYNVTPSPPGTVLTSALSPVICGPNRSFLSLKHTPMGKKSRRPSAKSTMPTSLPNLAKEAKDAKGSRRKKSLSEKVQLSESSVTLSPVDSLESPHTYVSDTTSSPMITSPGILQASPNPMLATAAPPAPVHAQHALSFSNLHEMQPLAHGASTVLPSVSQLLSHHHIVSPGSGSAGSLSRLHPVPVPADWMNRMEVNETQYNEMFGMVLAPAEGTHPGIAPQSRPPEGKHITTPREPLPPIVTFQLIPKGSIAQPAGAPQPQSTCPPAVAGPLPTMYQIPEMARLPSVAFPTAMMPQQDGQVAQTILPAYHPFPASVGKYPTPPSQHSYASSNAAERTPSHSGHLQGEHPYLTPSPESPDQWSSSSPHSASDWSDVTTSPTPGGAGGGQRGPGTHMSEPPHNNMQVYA

[6] = biological target: Pro-neuregulin-1, membrane-bound isoform (Homo sapiens) (UniProt Q02297); assay: NRG1 binders on small-molecule microarrays, primary screen, psychiatric disease protein project, biochemical, small-molecule microarray, fluorescence 635/667 (AID 1075); conditions: NRG1 binding, 635 nm fluorescence, higher = more signal;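 note: score combines 667 nm spot fluorescence with signal to noise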
Sequence of Pro-neuregulin-1, membrane-bound isoform (Homo sapiens) (Q02297 whole entry, looked up, the tested form may be a part, canonical isoform): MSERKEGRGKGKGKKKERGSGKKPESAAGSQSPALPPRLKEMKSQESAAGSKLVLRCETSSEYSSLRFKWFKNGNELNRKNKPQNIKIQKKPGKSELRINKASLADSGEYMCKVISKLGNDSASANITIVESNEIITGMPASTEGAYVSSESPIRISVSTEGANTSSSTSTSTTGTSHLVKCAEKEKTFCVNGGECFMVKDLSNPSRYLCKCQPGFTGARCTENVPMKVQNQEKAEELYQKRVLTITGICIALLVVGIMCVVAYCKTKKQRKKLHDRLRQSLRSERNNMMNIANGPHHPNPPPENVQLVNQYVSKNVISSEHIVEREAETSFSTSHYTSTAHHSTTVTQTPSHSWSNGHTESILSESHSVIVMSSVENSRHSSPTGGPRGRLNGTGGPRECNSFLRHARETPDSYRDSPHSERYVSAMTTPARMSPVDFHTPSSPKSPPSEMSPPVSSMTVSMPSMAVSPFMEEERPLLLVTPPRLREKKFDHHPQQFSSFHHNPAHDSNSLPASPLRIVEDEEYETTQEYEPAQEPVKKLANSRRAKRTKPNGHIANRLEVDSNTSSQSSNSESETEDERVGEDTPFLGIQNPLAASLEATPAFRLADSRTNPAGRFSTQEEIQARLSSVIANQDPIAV

[7] = tested on: Neuregulin-1 EGF-like domain; assay: binders of neuregulin-1 EGF-like domain, primary screen, biochemical, small-molecule microarray, 635 nm fluorescence (AID 1081); conditions: small-molecule microarray binding, higher = more signal;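 note: binding of the protein to compounds printed on small-molecule microarray slides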
[8] = FRG1 promoter luciferase signal modulators, primary screen, FRG1 inhibition for FSHD, cell-based, C2C12 myotubes, firefly/Renilla luciferase, luminescence (AID 1084); conditions: higher = more signal, called active from +8 up or from −8 down
[9] = binders of probe aFST on microarray, primary screen, stem cell growth factor project, biochemical, small-molecule microarray, fluorescence 635/667 (AID 1086); conditions: higher = more signal;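 note: score merges 667 nm fluorescence with signal-to-noise of each printed compound spot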
[10] = binders of probe aHhip on microarray, primary screen, stem cell growth factor project, biochemical, small-molecule microarray, fluorescence 635/667 (AID 1087); conditions: higher = more signal;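 note: score merges spot fluorescence at 667nm with spot signal to noise ratio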
[11] = tested on: PRMT1 (protein arginine N-methyltransferase 1); assay: PRMT1 binders on small-molecule microarrays, primary screen, biochemical, small-molecule microarray, 635 nm fluorescence (AID 1088); conditions: small-molecule microarray binding, higher = more signal;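 note: binding of Prmt1 protein to compounds spotted on small-molecule microarray slides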
[12] = yeast growth modulation, basal conditions, primary screen, YJM789 clinical isolate, OD600, 24 h (AID 1089);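 note: growth of clinical yeast isolate S. cerevisiae YJM 789 seeded 1000 cells per well; test concentration not given here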; conditions: S. cerevisiae YJM789 growth, higher = more signal, called active from +8 up or from −8 down
[13] = fission yeast growth modulation, primary screen, strain 972, OD600, 24 h, no modulator (AID 1090);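 note: basal condition with compound alone and no growth modifier present; test concentration not given here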; conditions: S. pombe 972 growth, higher = more signal, called active from +8 up or from −8 down
[14] = S. cerevisiae growth modulation with rapamycin, primary screen, strain BY4716, OD600, 96 h (AID 1091); conditions: higher = more signal, called active from +8 up or from −8 down; note: test concentration not given here
[15] = biological target: Torsin-1A-interacting protein 2 (Homo sapiens) (UniProt Q8NFQ8); assay: LULL1 binders on small-molecule microarray, primary screen, cell lysate, human LULL1 lysate, 635/667 nm fluorescence (AID 1092); conditions: hLULL1 lysate binding, 635 nm fluorescence, higher = more signal;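 note: probe is lysate of COS7 cells overexpressing human LULL1; score merges per-feature 667 nm fluorescence with signal-to-noise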
Sequence of Torsin-1A-interacting protein 2 (Homo sapiens) (Q8NFQ8 whole entry, looked up): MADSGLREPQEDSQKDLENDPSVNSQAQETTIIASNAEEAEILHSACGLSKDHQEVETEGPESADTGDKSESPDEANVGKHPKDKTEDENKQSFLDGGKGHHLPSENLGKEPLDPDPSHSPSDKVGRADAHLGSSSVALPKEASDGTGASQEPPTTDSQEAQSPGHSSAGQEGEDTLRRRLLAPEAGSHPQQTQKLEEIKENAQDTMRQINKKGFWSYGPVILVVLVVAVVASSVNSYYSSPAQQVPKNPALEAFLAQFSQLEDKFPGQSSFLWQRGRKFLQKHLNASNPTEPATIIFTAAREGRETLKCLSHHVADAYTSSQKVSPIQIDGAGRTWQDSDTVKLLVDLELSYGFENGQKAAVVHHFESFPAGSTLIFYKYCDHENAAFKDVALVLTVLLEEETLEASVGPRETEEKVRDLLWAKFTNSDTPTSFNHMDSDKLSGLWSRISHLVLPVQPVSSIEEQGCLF

[16] = E. coli growth modulation, two-sided OD650, primary screen, E. coli filamentation project, strain DRC41, 24 h (AID 1093); conditions: OD650, 24 h, higher = more signal, called active from +8 up or from −8 down;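 note: MC1000 strain lacking acrAB efflux and sulA so SOS filamentation is blocked; test concentration not given here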
[17] = small-molecule microarray binders of probe aLefty2, primary screen, biochemical, biotinylated probe, 635/667 nm fluorescence (AID 1094); conditions: higher = more signal;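 note: score merges spot fluorescence near 667 nm with spot signal-to-noise ratio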
[18] = tested on: Noggin (protein binding on small-molecule microarray); assay: Noggin binders on small-molecule microarray, primary screen, biochemical, 635/667 nm fluorescence (AID 1095); conditions: 635 nm fluorescence, higher = more signal;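 note: score merges 667 nm feature fluorescence with signal to noise over triplicate slides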
[19] = biological target: Neurogenic locus notch homolog protein 3 (Homo sapiens) (UniProt Q9UM47); assay: NOTCH3 binders on small-molecule microarray, primary screen, biochemical, 635/667 nm fluorescence (AID 1096); conditions: NOTCH3 binding, 635 nm fluorescence, higher = more signal
[20] = small-molecule microarray binders of probe aEGFR, primary screen, biochemical, biotinylated probe, 635/667 nm fluorescence (AID 1097); conditions: higher = more signal;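 note: probe is a biotinylated anti-EGFR antibody binding compounds printed on slides; score combines fluorescence near 667 nm and signal to noise of each spot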

| Structure (SMILES) | composite z-score [1] | composite z-score [2] | composite z-score [3] | composite z-score [4] | composite z-score [5] | composite z-score [6] | composite z-score [7] | z-score [8] | composite z-score [9] | composite z-score [10] | composite z-score [11] | z-score [12] | z-score [13] | z-score [14] | composite z-score [15] | z-score [16] | composite z-score [17] | composite z-score [18] | composite z-score [19] | composite z-score [20] |
| --- | --- | --- | --- | --- | --- | --- | --- | --- | --- | --- | --- | --- | --- | --- | --- | --- | --- | --- | --- | --- |
| C=CC[C@]1(C(=O)N(C)C)N=C(c2ccc(OCCCO)cc2)O[C@H]1c1ccccc1 | 0.334 | 0.184 | 0.229 | 1.14 | 0.353 | 1.85 | 1.34 | 2.28 (inactive) | 0.463 | 0.064 | 1.43 | -1.76 (inactive) | -3.16 (inactive) | -0.979 (inactive) | 3.59 | 0.896 (inactive) | 0.0158 | 0.364 | 1.14 | -0.0512 |
| CCOC(=O)C1=CC[C@@H](c2ccc(N(CC)CC)cc2)N(S(=O)(=O)c2ccc(C)cc2)[C@H]1c1ccc([N+](=O)[O-])cc1 | 0.709 | -0.346 | -0.0336 | -0.865 | -0.398 | 0.722 | 0.722 | -0.162 (inactive) | 0.0676 | -0.0237 | 0.554 | -0.673 (inactive) | 0.0534 (inactive) | 2.76 (inactive) | 2.29 | -0.532 (inactive) | 0.415 | -0.796 | 0.206 | -0.0688 |
| COC(=O)[C@@]1(Cc2ccc(F)cc2)[C@H]2c3cc(C(=O)N(C)C)n(CCSCCO)c3C[C@H]2CN1C(=O)c1ccccc1 | 0.304 | 0.273 | 0.203 | 0.487 | 1.36 | 1.95 | 0.943 | 1.29 (inactive) | 0.568 | -0.0029 | 0.0793 | 0.125 (inactive) | 0.642 (inactive) | -0.0109 (inactive) | 2.72 | 0.162 (inactive) | 0.0126 | -0.443 | 0.229 | -0.162 |
| Cc1ccc(-c2cccc(=O)o2)cc1 | 0.139 | -0.549 | -0.0973 | -0.304 | -0.351 | -0.411 | -0.596 | 5.3 (inactive) | 0.121 | -0.353 | -0.0072 | -1.91 (inactive) | -1.56 (inactive) | 1 (inactive) | -0.606 | 0.0307 (inactive) | -0.183 | -0.175 | -0.312 | -0.105 |
| COCC(=C=CC[C@@H](O)c1ccccc1OCCO)C[C@@H](O)COCc1ccccc1 | 0.181 | 1.12 | -0.0267 | 1.06 | -0.258 | 1.68 | 1.01 | -1.11 (inactive) | 0.463 | 0.891 | 1.23 | -0.893 (inactive) | -1.68 (inactive) | -1.26 (inactive) | 2.62 | 1.73 (inactive) | 0.437 | 1.01 | -0.0082 | 0.0017 |
| CCCCC(CC)C(O)C1C=CC2C(=O)NC(=O)C2N1Nc1ccccn1 (stereo not given) | -0.252 | -0.14 | -0.0005 | 0.207 | 1.41 | 1.38 | 0.879 | 1.54 (inactive) | 0.245 | 0.204 | 1.34 | 0.601 (inactive) | 0.764 (inactive) | 0.722 (inactive) | 2.74 | -0.828 (inactive) | -0.11 | 0.0732 | 1.1 | -0.119 |
| [N-]=[N+]=NCc1ccccc1C[C@@]1(C(=O)NCCN2CCOCC2)N=C(c2ccc(OCCCO)cc2)O[C@@H]1c1ccccc1CN=[N+]=[N-] | -0.166 | 0.69 | 0.105 | 0.924 | 1.26 | 1.27 | 1.21 | -2.25 (inactive) | 1.59 | 0.0053 | 1.56 | -0.0759 (inactive) | -0.67 (inactive) | 2.01 (inactive) | 2.84 | 1.24 (inactive) | 0.146 | 1.11 | 1.08 | 0.177 |
| CC1C=C(CCCO)C=C(C(=O)OCCS(C)(=O)=O)C(C(=O)OCCS(C)(=O)=O)=CN1Cc1cccc(OC(F)(F)F)c1 (stereo not given) | -0.228 | 0.21 | -0.0379 | 0.203 | 0.707 | 2.08 | 1.14 | 0.416 (inactive) | 0.106 | -0.0645 | 0.482 | -1.27 (inactive) | -2.49 (inactive) | -0.0014 (inactive) | 3.11 | -0.436 (inactive) | 0.0057 | 0.0266 | 0.379 | -0.0418 |
| C[N+](C)(C)CCCC[C@@H]1NC(=O)[C@@H]2C[C@H](C(=O)NCCCCCNC(=O)CS)[C@H](c3cccc(OCCO)c3)N2C1=O | -0.129 | 0.5 | 0.0402 | 0.294 | 0.151 | 0.634 | 1.21 | -0.669 (inactive) | -0.0763 | 0.138 | 0.749 | 0.539 (inactive) | -0.879 (inactive) | 0.378 (inactive) | 0.743 | 0.906 (inactive) | 0.115 | 0.505 | -0.296 | 0.0338 |
| C=CC[C@@]1(C(=O)NCCN2CCOCC2)N=C(c2ccc(OCCCO)cc2)O[C@@H]1c1ccccc1 | 0.424 | 1.64 | 0.0342 | 0.66 | 0.52 | 0.595 | 1.36 | 0.254 (inactive) | 1.16 | 0.124 | 1.54 | 0.305 (inactive) | 0.132 (inactive) | 0.33 (inactive) | 3.01 | 0.0348 (inactive) | 0.0634 | 2.08 | 0.625 | 0.0149 |
